Drawing on publication PMC7862700, “An all-to-all approach to the identification of sequence-specific readers for epigenetic DNA modifications on cytosine”, this text covers binding signal for nine sequences.

What all share (assay): DAPPL (digital affinity profiling via proximity ligation, sequencing); 10 mM Tris-HCl pH 7.5, 50 mM NaCl, 1 mM DTT, 4% glycerol, room temperature, 30 min; GST-TFs on glutathione beads, 16-mer random dsDNA library, 0.1% formaldehyde crosslink after washing; high values mean tight binding
Holding throughout (settings): protein: recombinant; tags: N-terminal GST; dsDNA, one strand shown

For one test, the target named is T1, ERF (Homo sapiens, UniProt P50548 1-548).
T1 sequence: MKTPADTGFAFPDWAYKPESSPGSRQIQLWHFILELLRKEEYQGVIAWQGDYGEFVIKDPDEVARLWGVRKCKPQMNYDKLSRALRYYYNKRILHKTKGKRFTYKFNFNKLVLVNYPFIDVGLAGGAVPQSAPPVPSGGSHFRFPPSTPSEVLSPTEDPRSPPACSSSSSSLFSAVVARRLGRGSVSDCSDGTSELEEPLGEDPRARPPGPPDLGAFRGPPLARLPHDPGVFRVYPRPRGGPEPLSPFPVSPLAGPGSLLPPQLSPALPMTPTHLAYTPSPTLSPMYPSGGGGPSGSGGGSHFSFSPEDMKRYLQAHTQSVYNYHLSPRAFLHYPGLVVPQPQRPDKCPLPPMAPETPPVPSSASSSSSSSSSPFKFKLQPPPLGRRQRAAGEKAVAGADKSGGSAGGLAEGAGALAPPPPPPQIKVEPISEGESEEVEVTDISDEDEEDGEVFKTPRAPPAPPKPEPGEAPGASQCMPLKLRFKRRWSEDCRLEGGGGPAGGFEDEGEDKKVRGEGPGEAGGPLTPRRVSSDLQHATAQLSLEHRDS
The method in brief: (§1)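 Binding signal is each hexamer's read frequency for a factor divided by its frequency in the tag-only sample. The factors were GST-fused human transcription factors from yeast, captured on glutathione beads, DNA-barcoded and pooled with that sample. Pools were incubated with 200 nmole of a random double-stranded 16-mer DNA library in Tris/NaCl/DTT/glycerol buffer at room temperature for 30 min, then washed, crosslinked with 0.1% formaldehyde, proximity-ligated with BsaI/T4 ligase (1 h, 37 °C), PCR-amplified and sequenced on an Illumina NextSeq500.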

The next test concerns the target T2, ETV3L (Homo sapiens, UniProt Q6ZN32 1-361).
T2 sequence: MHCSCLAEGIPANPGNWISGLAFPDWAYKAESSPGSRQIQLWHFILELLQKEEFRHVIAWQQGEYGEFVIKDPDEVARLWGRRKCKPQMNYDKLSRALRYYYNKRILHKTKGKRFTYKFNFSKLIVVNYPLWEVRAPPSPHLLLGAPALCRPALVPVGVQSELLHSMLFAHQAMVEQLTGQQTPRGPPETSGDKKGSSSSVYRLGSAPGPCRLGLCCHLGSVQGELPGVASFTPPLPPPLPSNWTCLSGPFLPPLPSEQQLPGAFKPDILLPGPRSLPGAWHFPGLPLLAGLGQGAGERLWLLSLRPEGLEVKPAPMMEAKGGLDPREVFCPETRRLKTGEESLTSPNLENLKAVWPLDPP
An outline of the steps:
as §1

In a further test the target is T3, ETS2 (Homo sapiens, UniProt P15036 1-469).
T3 sequence: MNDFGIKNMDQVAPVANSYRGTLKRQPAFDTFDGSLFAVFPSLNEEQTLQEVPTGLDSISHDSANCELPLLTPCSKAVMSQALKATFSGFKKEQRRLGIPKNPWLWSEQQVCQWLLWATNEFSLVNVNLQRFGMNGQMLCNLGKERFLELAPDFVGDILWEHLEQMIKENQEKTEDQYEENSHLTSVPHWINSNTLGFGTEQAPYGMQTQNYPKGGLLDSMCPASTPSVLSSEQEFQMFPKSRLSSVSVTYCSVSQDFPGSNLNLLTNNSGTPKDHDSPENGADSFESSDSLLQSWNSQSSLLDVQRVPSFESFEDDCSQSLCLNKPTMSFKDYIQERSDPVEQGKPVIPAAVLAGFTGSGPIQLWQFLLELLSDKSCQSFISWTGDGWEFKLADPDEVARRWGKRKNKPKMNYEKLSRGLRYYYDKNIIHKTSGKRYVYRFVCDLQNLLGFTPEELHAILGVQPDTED
The method in brief:
as §1

The next test deals with T4, SPDEF (Homo sapiens, UniProt O95238 1-335).
T4 sequence: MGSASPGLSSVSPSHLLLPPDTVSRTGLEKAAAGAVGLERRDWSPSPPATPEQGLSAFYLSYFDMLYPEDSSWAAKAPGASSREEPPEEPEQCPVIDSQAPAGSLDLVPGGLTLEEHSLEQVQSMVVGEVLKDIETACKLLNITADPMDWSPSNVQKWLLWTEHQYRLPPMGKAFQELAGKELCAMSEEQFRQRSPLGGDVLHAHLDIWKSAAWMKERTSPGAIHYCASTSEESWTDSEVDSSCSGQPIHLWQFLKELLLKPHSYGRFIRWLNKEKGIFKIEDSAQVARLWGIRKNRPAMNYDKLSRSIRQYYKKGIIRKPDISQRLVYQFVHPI
The method in brief:
as §1

For a further test, the target named is T5, ETV7 (Homo sapiens, UniProt Q9Y603 1-341).
T5 sequence: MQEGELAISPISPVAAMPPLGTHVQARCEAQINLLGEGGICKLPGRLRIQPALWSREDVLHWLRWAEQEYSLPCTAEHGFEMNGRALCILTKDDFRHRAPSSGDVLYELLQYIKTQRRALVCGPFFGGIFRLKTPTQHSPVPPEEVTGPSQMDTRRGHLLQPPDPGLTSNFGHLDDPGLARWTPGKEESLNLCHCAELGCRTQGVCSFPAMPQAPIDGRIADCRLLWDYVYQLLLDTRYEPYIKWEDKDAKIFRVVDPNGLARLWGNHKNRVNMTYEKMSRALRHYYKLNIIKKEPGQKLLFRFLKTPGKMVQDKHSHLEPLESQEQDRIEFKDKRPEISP
The method in brief:
as §1

The target in a further test is T6, ELF5 (Homo sapiens, UniProt Q9UKW6-2 1-255).
T6 sequence: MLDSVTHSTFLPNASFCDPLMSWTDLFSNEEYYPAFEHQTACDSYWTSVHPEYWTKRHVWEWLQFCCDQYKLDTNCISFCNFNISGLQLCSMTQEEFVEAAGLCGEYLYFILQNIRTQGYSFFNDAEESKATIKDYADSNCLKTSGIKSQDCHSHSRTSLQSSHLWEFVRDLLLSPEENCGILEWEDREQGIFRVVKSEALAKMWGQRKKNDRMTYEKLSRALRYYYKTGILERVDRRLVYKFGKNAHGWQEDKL
The method in brief:
as §1

For another test, the target named is T7, ETV3 (Homo sapiens, UniProt P41162-2 1-143).
T7 sequence: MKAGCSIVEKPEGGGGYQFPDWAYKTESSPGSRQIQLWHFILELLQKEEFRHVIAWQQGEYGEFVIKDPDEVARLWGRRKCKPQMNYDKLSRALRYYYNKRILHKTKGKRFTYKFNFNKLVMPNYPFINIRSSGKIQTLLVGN
The method in brief: as §1

For a further test, the target named is ETV6 (Homo sapiens, UniProt P41212 1-452). The method in brief: as §1
Sequence of ETV6 (P41212 whole entry): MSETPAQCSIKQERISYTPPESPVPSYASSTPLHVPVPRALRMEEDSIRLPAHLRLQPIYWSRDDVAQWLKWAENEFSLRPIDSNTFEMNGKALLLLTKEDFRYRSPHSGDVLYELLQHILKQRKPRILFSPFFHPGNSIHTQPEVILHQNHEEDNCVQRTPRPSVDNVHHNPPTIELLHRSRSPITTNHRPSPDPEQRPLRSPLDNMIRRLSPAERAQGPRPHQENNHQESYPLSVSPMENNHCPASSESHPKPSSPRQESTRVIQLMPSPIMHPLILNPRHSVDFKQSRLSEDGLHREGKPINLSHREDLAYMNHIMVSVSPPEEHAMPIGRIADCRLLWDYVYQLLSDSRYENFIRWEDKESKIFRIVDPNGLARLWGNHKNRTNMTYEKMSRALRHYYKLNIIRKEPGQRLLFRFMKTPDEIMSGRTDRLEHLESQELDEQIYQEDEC

Turning to CAACGA, the binding signal is 1.05 fold enrichment (6-mer frequency, TF over GST control) with ERF; 1.08 fold enrichment (6-mer frequency, TF over GST control) with ETV3L; 1.11 fold enrichment (6-mer frequency, TF over GST control) with ETS2; 1.01 fold enrichment (6-mer frequency, TF over GST control) with SPDEF; 1.05 fold enrichment (6-mer frequency, TF over GST control) with ETV7; 1.01 fold enrichment (6-mer frequency, TF over GST control) with ELF5. The binding signal was 1.07 fold enrichment (6-mer frequency, TF over GST control) with ETV3 and 1.04 fold enrichment (6-mer frequency, TF over GST control) with ETV6.

With AGGAAA, the binding signal with ERF is 1.34 fold enrichment (6-mer frequency, TF over GST control); in the test with ETV3L, 1.37 fold enrichment (6-mer frequency, TF over GST control); with ETS2, 1.48 fold enrichment (6-mer frequency, TF over GST control); with SPDEF, 1.31 fold enrichment (6-mer frequency, TF over GST control); in the test with ETV7, 1.46 fold enrichment (6-mer frequency, TF over GST control); with ELF5, 2.19 fold enrichment (6-mer frequency, TF over GST control). In addition, the binding signal with ETV3 was 1.52 fold enrichment (6-mer frequency, TF over GST control); with ETV6, 1.75 fold enrichment (6-mer frequency, TF over GST control).

As for ACCCCA, the binding signal in the test with ERF is 1.08 fold enrichment (6-mer frequency, TF over GST control); in the test with ETV3L, 1.09 fold enrichment (6-mer frequency, TF over GST control); with ETS2 it was 1.15 fold enrichment (6-mer frequency, TF over GST control); with SPDEF it was 1.02 fold enrichment (6-mer frequency, TF over GST control); in the test with ETV7 it was 1.06 fold enrichment (6-mer frequency, TF over GST control); in the test with ELF5, 1.04 fold enrichment (6-mer frequency, TF over GST control). In addition, the binding signal in the test with ETV3 is 1.09 fold enrichment (6-mer frequency, TF over GST control); in the test with ETV6, 1.02 fold enrichment (6-mer frequency, TF over GST control).

Take ATACTC: the binding signal with ERF is 1.36 fold enrichment (6-mer frequency, TF over GST control); with ETV3L it was 1.22 fold enrichment (6-mer frequency, TF over GST control); with ETS2, 1.26 fold enrichment (6-mer frequency, TF over GST control); with SPDEF, 1.32 fold enrichment (6-mer frequency, TF over GST control); with ETV7 it was 1.23 fold enrichment (6-mer frequency, TF over GST control); in the test with ELF5, 1.25 fold enrichment (6-mer frequency, TF over GST control). Further, the binding signal was 1.33 fold enrichment (6-mer frequency, TF over GST control) with ETV3 and 1.33 fold enrichment (6-mer frequency, TF over GST control) with ETV6.

For ATGTCC, the binding signal with ERF is 1.36 fold enrichment (6-mer frequency, TF over GST control); with ETV3L it was 1.7 fold enrichment (6-mer frequency, TF over GST control); with ETS2, 1.58 fold enrichment (6-mer frequency, TF over GST control); with SPDEF it was 2.05 fold enrichment (6-mer frequency, TF over GST control); with ETV7, 1.71 fold enrichment (6-mer frequency, TF over GST control); in the test with ELF5, 1.65 fold enrichment (6-mer frequency, TF over GST control). For the same sequence, the binding signal with ETV3 was 1.8 fold enrichment (6-mer frequency, TF over GST control); with ETV6, 1.57 fold enrichment (6-mer frequency, TF over GST control).

Turning to TGACGC, the binding signal in the test with ERF was 1.34 fold enrichment (6-mer frequency, TF over GST control); in the test with ETV3L, 1.24 fold enrichment (6-mer frequency, TF over GST control); in the test with ETS2 it was 1.12 fold enrichment (6-mer frequency, TF over GST control); in the test with SPDEF it was 1.13 fold enrichment (6-mer frequency, TF over GST control); with ETV7 it was 1.13 fold enrichment (6-mer frequency, TF over GST control); in the test with ELF5, 1.19 fold enrichment (6-mer frequency, TF over GST control). In addition, the binding signal with ETV3 is 1.15 fold enrichment (6-mer frequency, TF over GST control); in the test with ETV6, 1.19 fold enrichment (6-mer frequency, TF over GST control).

As to GATATC, the binding signal with ERF was 1.56 fold enrichment (6-mer frequency, TF over GST control); with ETV3L, 1.46 fold enrichment (6-mer frequency, TF over GST control); with ETS2 it was 1.49 fold enrichment (6-mer frequency, TF over GST control); with SPDEF it was 1.92 fold enrichment (6-mer frequency, TF over GST control); with ETV7, 1.34 fold enrichment (6-mer frequency, TF over GST control); in the test with ELF5, 1.74 fold enrichment (6-mer frequency, TF over GST control). In addition, the binding signal was 1.61 fold enrichment (6-mer frequency, TF over GST control) with ETV3 and 1.51 fold enrichment (6-mer frequency, TF over GST control) with ETV6.

As for TGCTAC, the binding signal with ERF was 1.39 fold enrichment (6-mer frequency, TF over GST control); in the test with ETV3L it was 1.3 fold enrichment (6-mer frequency, TF over GST control); in the test with ETS2, 1.23 fold enrichment (6-mer frequency, TF over GST control); with SPDEF it was 1.26 fold enrichment (6-mer frequency, TF over GST control); with ETV7 it was 1.23 fold enrichment (6-mer frequency, TF over GST control); with ELF5, 1.17 fold enrichment (6-mer frequency, TF over GST control). For the same sequence, the binding signal in the test with ETV3 is 1.23 fold enrichment (6-mer frequency, TF over GST control); in the test with ETV6, 1.16 fold enrichment (6-mer frequency, TF over GST control).

On to AACGAC, for which the binding signal was 1.14 fold enrichment (6-mer frequency, TF over GST control) with ERF; 1.15 fold enrichment (6-mer frequency, TF over GST control) with ETV3L; 1.19 fold enrichment (6-mer frequency, TF over GST control) with ETS2; 1.16 fold enrichment (6-mer frequency, TF over GST control) with SPDEF; 1.07 fold enrichment (6-mer frequency, TF over GST control) with ETV7; 1.18 fold enrichment (6-mer frequency, TF over GST control) in the test with ELF5. Besides, the binding signal with ETV3 is 1.11 fold enrichment (6-mer frequency, TF over GST control); with ETV6, 1.19 fold enrichment (6-mer frequency, TF over GST control).
